Assay results taken from ChEMBL document CHEMBL3988442, “University of Dundee, Small-Polar-MMV Screening Library” (2021).
In all, about 48,000 compounds went through this assay and about 13,000 (27%) showed an effect of 50% or more. This is one part of the list.

test system: Wolbachia pipientis; assay: Anti-Wolbachia Cell-Based Screen; assay type: functional; design: scale not given: in the data most compounds retested in dose-response had high values; conditions: 5 µM

SMILES	Percent Effect [%]
Cc1nc(N2CCCC2)nc2c1CN(C(=O)N(C)C)CC2	100.4
O=C(C1=CCCC1)N1CCC[C@]2(C[C@@H](OCc3ccncc3)CO2)C1.O=C(O)C(F)(F)F	-18.3
CCOc1ccc(OC2CCCN(c3cnn(C)c3)C2=O)cc1 (stereo unspecified)	7.424
COc1ccc2cccc(CC(=O)NCc3nccc(N)n3)c2c1	-13.23
c1csc(SCC2CN=C(N3CCOCC3)S2)c1 (stereo unspecified)	-10.18
O=C(O)C1(Cc2ccc(Cl)cc2)CCN(c2ncccc2F)CC1	4.468
CCn1cc(CN2CCCN(C(=O)c3ccoc3C)CC2)cn1	105.3
COCCNC(=O)c1sc(Nc2ccc(Cl)cn2)nc1C	19.38
O=C1C(Sc2nc(=O)ccn2C2CC2)CCN1c1ccccc1 (stereo unspecified)	-7.516
Clc1ccccc1CCN1CCN(c2ccc3nncn3n2)CC1	114.3
CCCN(C(=O)c1ccncc1)c1nc2c(s1)CCc1c-2cnn1C	62.27
CC(=O)NCC1CN(c2ccc3c(Cl)ccnc3c2F)CCO1 (stereo unspecified)	-19.58
Cc1ccc(C(=O)N2C[C@@H](C(=O)O)[C@H](c3ccncc3)C2)cc1F	1.77
Cn1c(CN2CCOCC2)cc(=O)c(O)c1CN1CCOCC1	102.7
COc1c(CNC2(c3noc(C)n3)CCC2)c(C)nn1C.Cl	-0.07917
c1cncc(N2CCCn3nnc(CN4CCOCC4)c3C2)c1	107.9
CCc1ccc2c(c1)C(CCNC(=O)c1sccc1C)C(=O)N2 (stereo unspecified)	-0.3397
Cc1ccc(NC(=O)N2CC[C@@H](O)C2)c(-c2nc(C3CC3)no2)c1	101.9
O=C(O)C(F)(F)F.O=C(c1ccsc1)N1CCc2c(COCC3CC3)cncc2C1	-5.644
COCc1nnc(-c2cccc(C(=O)N(C)CC(C)(C)C)c2)o1	1.349
CC(C(=O)N(C)Cc1ccc(Br)o1)n1cccn1 (stereo unspecified)	0.6222
CC(=O)NCC(=O)N1CCOC(c2cccc(N)n2)C1 (stereo unspecified)	128.4
COC(=O)c1cc2n(n1)CCCN(C(=O)Cc1c[nH]c3ccccc13)C2	-8.312
Cc1ccc(N2CCC3(CCN(C(=O)C4CCOC4)CC3)CC2)nn1 (stereo unspecified)	-12.92

SMILES	Percent Effect [%]
CCOC(=O)CC(C)Nc1nc(C2CCCC2)nc2c1cnn2C (stereo unspecified)	-2.112
CCCc1cc(C(=O)NC(c2ccccc2)c2n[nH]c(C)n2)[nH]n1 (stereo unspecified)	3.333
CN(C)CCO[C@H]1CN(Cc2ccoc2)[C@@H]2COC[C@H]12.O=C(O)C(F)(F)F.O=C(O)C(F)(F)F	-9.926
N#CCCN(Cc1cccnc1)C(=O)c1cccc(-n2cnnn2)c1	-18.3
CC(C)n1ccnc1C1CCN(C(=O)c2ccccn2)CC1	-22.55
O=C(NCC1(O)CCSC1)c1ccn(-c2ccccc2F)n1 (stereo unspecified)	-10.8
CC(C)N1CCC(C(=O)N2CCc3c(nc(CC4CC4)[nH]c3=O)C2)CC1	-3.187
CCOCc1nc2c(c(N3CC=CC3)n1)CCN(C1CCOCC1)CC2	-25.57
COCCN1CCCc2sc(C(=O)NCC3CCCO3)nc21 (stereo unspecified)	104.4
CCCOCC(=O)N1CCC2(CC1)c1nc[nH]c1CCN2S(C)(=O)=O	-9.401
Cc1cc(-c2c[nH]nc2C2CCCCN2C(=O)c2ccccc2)on1 (stereo unspecified)	116.8
CCC(CO)N(Cc1ccccn1)Cc1ccc(-c2ccn[nH]2)s1 (stereo unspecified)	0.2436
Cc1ncsc1-c1nnc(C2CCN(Cc3ccc(Cl)cc3)CC2)o1	113.6
O=C(C1CC1)N1CC[C@H]2[C@@H]1CCC(=O)N2c1ccccc1	23.82
Cc1nccc(-c2ccccc2)c1C(=O)N1CCC2(CCCO2)CC1	-10.01
CCc1nccn1-c1cccc(C2CCCN(C3CCCCC3)C2)n1 (stereo unspecified)	96.78
O=C(Nc1ccccc1)N1C(CN2CCOCC2)[C@]2(O)CC[C@H]1CC2 (stereo partly specified)	91.52
CC(C)c1nnc(CNc2nc(-c3cccnc3)nc3c2CCC3)n1C	6.162
Cn1cc(C(=O)CC2CCCN2C(=O)c2ccc(Cl)cn2)cn1 (stereo unspecified)	-8.745
NC(=O)C(NC1CCN(Cc2ccc(F)cc2)CC1)c1ccccc1 (stereo unspecified)	12
COc1cccc(CN2CCN(C(=O)CN3CCOCC3)CC2)n1	-0.8074
CC(C)c1nc(C2CCCN2C(=O)CN(C)Cc2ccccc2)no1 (stereo unspecified)	-1.303
CCOCC(O)CNc1cncc(Br)c1 (stereo unspecified)	-4.889
Cc1nc(CNC(=O)NCC(O)c2ccc(F)cc2F)cs1 (stereo unspecified)	-3.131

SMILES	Percent Effect [%]
O=C(NCc1nc(C2CC2)no1)N1CCOC(c2ccccc2F)C1 (stereo unspecified)	3.199
CS(=O)(=O)N1CCCC12CCCN(C(=O)c1cc(F)cc(F)c1)C2 (stereo unspecified)	3.882
Cn1cc(C[C@H]2[C@@H](OCC3CC3)CCN2C(=O)c2ccc[nH]2)cn1	-34.09
CC(C)c1nc(C2CCCN2CCc2ccncc2)no1 (stereo unspecified)	-3.016
COc1nc2ccn(CCNc3cc(C)ccn3)c(=O)c2cc1C#N	-7.591
CN(C)C(=O)NC1COC2(CCN(Cc3nccn3C)CC2)C1 (stereo unspecified)	15.08
CC(=O)Nc1nc(C2CCN(C(=O)c3ccncc3)CC2)cs1	108.8
Cc1ccc(CN2CCC3(CC(=O)N(c4cccc(F)c4)C3)C2)o1.O=C(O)C(F)(F)F (stereo unspecified)	18.19
Cc1cc(CN2CCCC2)cc(Oc2ccc(C(F)(F)F)cn2)c1	9.077
CC(Cn1cnc2cn(C)nc2c1=O)Oc1cccnc1 (stereo unspecified)	-0.8182
CN1CCCN(C(=O)c2cnsn2)c2cc(F)ccc21	119.4
CN(Cc1cccnc1)CC1CCCN1c1cccnn1 (stereo unspecified)	-2.765
COc1ccc2c(c1)CCN(CCC(=O)NC1CCCCC1)CC2	-10.31
Cc1nnc2n1CCN(C(=O)CN1C(=O)CCOc3ccccc31)C2	-10.74
Cn1ccc2ccc(C(=O)N3CCN(C(=O)N4CCOCC4)CC3)cc21	0.8109
Cc1nc(CN(C)CC2CCCN2c2cccnn2)oc1C (stereo unspecified)	2.068
CC(=O)NCCCNCc1c(C)nn(CC(C)C)c1N(C)C	-6.238
O=C(Cn1nc(-c2ccc(F)cc2)oc1=O)NCc1ccc(F)cc1	-3.011
CCN1CC2(CCC1=O)CCN(Cc1cccc(C#N)c1)CC2	-7.959
CC(Oc1ccc(F)cc1F)C(=O)N1CCC2(CC1)CC(=O)N(C)C2 (stereo unspecified)	-15.1
COc1ccc(CN2CCC(O)(CN3CCCCC3)C2)c(C)c1 (stereo unspecified)	1.46
Cc1ccccc1NS(=O)(=O)c1cc2c(c(C(=O)O)c1)OCCO2	-5.791
COc1ccc(C)cc1CN(Cc1ncc(C)o1)C1CCN(C)C1 (stereo unspecified)	18.81
Cc1n[nH]c(C)c1CCN(C)C(=O)c1ccc(CCC(C)(C)O)cc1	11.25

SMILES	Percent Effect [%]
CCN1CCC(CNC(=O)C(c2ccc(F)cc2)N(C)C)(N(C)C)CC1 (stereo unspecified)	-1.923
COC(=O)[C@@H](NC(=O)Nc1ccc(C(C)=O)cc1)C(C)C	115.5
O=C(O)C(F)(F)F.O=C(c1ncccn1)N1CC[C@H]2OCC[C@@]2(COc2ccccn2)C1	-10.25
CN(C)c1cc(CNC(=O)c2cc(Cl)ccn2)ccn1	157.2
CC(C)CC(NCc1ccsc1)c1ccccn1 (stereo unspecified)	110.4
O=C(CCn1cccc1)NCc1ccc(CN2CCCCCC2)o1	106.7
Cn1c(=O)ccn(CC(=O)N2CCCC(n3cccn3)C2)c1=O (stereo unspecified)	-17.99
CCN1CC(C(=O)NC(C)(C)CC(C)(C)C)CC1=O (stereo unspecified)	2.297
Cc1nn(C)c(N(C)C)c1CNCc1ccc(C(=O)N(C)C)cc1	123.8
CC(C)N1[C@H](Cn2cncn2)C[C@@H]2CN(Cc3cccs3)CC[C@@H]21.O=C(O)C(F)(F)F	3.978
Fc1cnc(N2CCCn3c(nnc3Cn3cccn3)C2)nc1	-21.77
NS(=O)(=O)CCNC(=O)c1ccc(OCc2ccccc2)nc1	5.557
Fc1cnc(N2CCCC3(CN(Cc4ccccc4)CCO3)C2)nc1.O=C(O)C(F)(F)F (stereo unspecified)	8.099
CC1CN(c2ncnc3cccc(F)c23)CCO1 (stereo unspecified)	-3.165
Cc1ccc(C(=O)N2CCN(CCC(C)(C)C)CC2)c(=O)[nH]1	-8.325
CCS(=O)(=O)CC(=O)N1CCCC1c1noc(C2CC2)n1 (stereo unspecified)	-5.674
CC(=O)N1CCCN(C(=O)NCCc2cc(Cl)cc(Cl)c2)CC1	8.517
COC(=O)[C@@H]1Cc2ncn(C)c2CN1S(=O)(=O)c1ccc(Cl)cc1	-5.674
CCN(CCC(=O)OC)C(=O)c1cc(F)cc2[nH]cnc12	-3.962
CC(C)[C@@H]1CN(c2ncc(F)cn2)C[C@H]1NC(=O)N(C)C	70.99
Cc1nnc(NCCc2coc(-c3ccc(F)cc3)n2)c(C#N)c1C	5.844
COCC1c2nnn(C)c2CCN1C(=O)COc1ccccc1C (stereo unspecified)	112
CC(C)OCc1ccccc1CNC(=O)C(C)S(=O)(=O)C(C)C (stereo unspecified)	93.94
Cc1nc(C)c(C(=O)N(C)Cc2cnn(C)c2)s1	-4.031
